# Results as given in PubChem BioAssay (Tox21).
# “And” between values parts separate entries of the source, which are not always exact repeats. Identical values can stand only once. Records with an inconclusive call do not appear. A call without a number means that no potency is given here. Where a structure was tested more than once in an assay, its records may differ in their call. The source made the active and inactive calls. Unless noted, calls come from the whole dose curve.
# What was measured:
# [1] = Nuclear factor erythroid 2-related factor 2/antioxidant responsive element (Nrf2/ARE) small molecule agonists: qHTS cell viability counter screen in human keratinocytes (AID 1919968; active = well fitted curve in the direction sought with a large enough effect in the repeat runs; an effect the other way counts as inactive or inconclusive; note: nearly all actives have a fitted effect of over 55% in size; note: potency is the fitted concentration of half-maximal effect)
# Procedure, shortened: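 In human HaCaT keratinocytes stably expressing an ARE-driven luciferase, compound exposure lasted 23 h at 37 C under 5% CO2. Viable cells are quantified with a protease-based fluorogenic reagent (CellTiter-Fluor) read 1 h after addition.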
# [2] = Nuclear factor erythroid 2-related factor 2/antioxidant responsive element (Nrf2/ARE) small molecule agonists: luciferase reporter gene qHTS assay in human keratinocytes (AID 1919969); note: nearly all actives have a fitted effect of over 35% in size; note: potency is the fitted concentration of half-maximal effect
# [3] = molecular target: Gonadotropin-releasing hormone receptor (Homo sapiens) (UniProt P30968); experiment: Human gonadotropin-releasing hormone receptor (GnRHR) small molecule agonists, calcium flux assay in GnRHR-HEK293 cells (AID 1920063); note: nearly all actives have a fitted effect of over 35% in size
# Procedure, shortened: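 Intracellular calcium rise is the read-out: engineered human GnRHR HEK293 cells, dye-loaded, are exposed to DMSO-dissolved compounds and fluorescence at Ex/Em 480/540 is tracked for 3 min.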
# [4] = molecular target: KiSS-1 receptor (Homo sapiens) (UniProt Q969F8); experiment: Human kisspeptin (KISS1R) small molecule agonists, calcium flux assay in KISS1R-HEK293 cells (AID 1920064; active = well fitted curve in the direction sought with a large enough effect in the repeat runs; an effect the other way counts as inactive or inconclusive)
# Procedure, shortened: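 Concentration-response testing used 15 concentrations in triplicate on human KISS1R-expressing HEK293 cells. Calcium-dependent fluorescence (Ex/Em 480/540) was followed kinetically for 3 min after compound transfer.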
# [5] = G protein-coupled receptor (GPCR) small molecule agonists, calcium flux assay: HEK293 wild type cell line counter screen (AID 1920065)
# Procedure, shortened: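 Fluorescence intensity signals activation. After overnight (18 h) culture and a 1 h calcium dye load at 37 C, compounds are added by pin tool and the plate read at 480/540 nm for 3 min in 1 s steps.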
# [6] = p53 small molecule agonists, cell-based qHTS assay with human liver microsomes (AID 1963577);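 note: p53 response element beta-lactamase reporter cells with liver microsomes plus NADPH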
# Procedure, shortened: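 p53RE-bla cells; 5 h settle, 37 C/5% CO2; cpd + HLM 0.5 mg/mL + NADPH 0.5 mg/mL (final); 16 h 37 C; LiveBLAzer 2 h RT dark; fluorescence readout.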
# [7] = p53 small molecule agonists, cell-based qHTS assay with rat liver microsomes (AID 1963578)
# Procedure, shortened: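 Rat liver microsome activation: microsomes 0.5 mg/mL, NADPH 0.5 mg/mL final; p53RE-bla cells, 16 h 37 C; LiveBLAzer readout, 2 h RT dark.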
# [8] = p53 small molecule agonists, cell-based qHTS assay with human liver microsomes: qHTS cell viability counter screen (AID 1963579); note: nearly all actives have a fitted effect of over 45% in size
# Procedure, shortened: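 Luminescent CellTiter-Glo read-out, 30 min at room temperature, gauged cytotoxicity in p53RE-bla cells exposed 16 h at 37 C to DMSO-dissolved compounds with metabolic activation by human liver microsomes and NADPH, each 0.5 mg/mL final.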
# [9] = p53 small molecule agonists, cell-based qHTS assay with rat liver microsomes: qHTS cell viability counter screen (AID 1963580); note: nearly all actives have a fitted effect of over 45% in size
# Procedure, shortened: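 Rat liver microsome (0.5 mg/mL final) and NADPH (0.5 mg/mL final) co-incubation with compounds for 16 h at 37 C on HCT-116 p53RE-bla cells; cytotoxicity taken from intracellular ATP luminescence.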
# [10] = p53 small molecule agonists, cell-based qHTS assay: qHTS cell viability counter screen (AID 1963581); note: nearly all actives have a fitted effect of over 45% in size
# Procedure, shortened: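 Luminescence from CellTiter-Glo, reflecting ATP content, serves as the cytotoxicity measure; it is taken after the 2 h reporter substrate step in HCT-116 p53RE-bla cells dosed for 16 h at 37 C.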
# [11] = p53 small molecule agonists, cell-based qHTS assay (AID 1963582; active = well fitted activation curve with a large enough effect in the signal ratio in the repeat runs, not every such curve was filed as active; the % refers to the signal ratio)
# Procedure, shortened: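 After plating, p53RE-bla cells sat 5 h in the incubator; compounds or DMSO vehicle were pinned in; a 16 h incubation at 37 C followed; FRET substrate was added and, 2 h later at RT, fluorescence was measured.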
# [12] = molecular target: 5-hydroxytryptamine receptor 2A (Homo sapiens) (UniProt P28223); experiment: 5-hydroxytryptamine receptor 2A (HTR2A) small molecule antagonists, cell-based qHTS assay (AID 1963586); note: nearly all actives have a fitted effect of over 45% in size
# Procedure, shortened: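 CHO cells stably expressing human HTR2A were plated for 18 h at 37 C, then loaded with calcium dye for 1 h. Compounds were preincubated 5 min at room temperature before DOI (4 nM solution) was added. Kinetic fluorescence was read for 3 min.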
# [13] = molecular target: Muscarinic acetylcholine receptor M1 (Homo sapiens) (UniProt P11229); experiment: Cholinergic receptor muscarinic 1 (CHRM1) small molecule antagonists, cell-based qHTS assay (AID 1963588); note: nearly all actives have a fitted effect of over 40% in size
# Procedure, shortened: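 Compounds were tested at 15 concentrations in three independent runs. Dye-loaded CHRM1-CHO cells were exposed 5 min at room temperature before stimulation by acetylcholine added at 50nM. Intracellular calcium was read kinetically on FDSS for 3 min.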
# [14] = molecular target: Muscarinic acetylcholine receptor M1 (Homo sapiens) (UniProt P11229); experiment: Cholinergic receptor muscarinic 1 (CHRM1) small molecule agonists, cell-based qHTS assay (AID 1963589); note: nearly all actives have a fitted effect of over 35% in size
# Procedure, shortened: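 Fluorescent calcium dye reports M1 activation in stably transfected CHO cells. Compounds, 15 concentrations, added after 1 h dye loading at 37 C; kinetic reading at 1 sec intervals.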
# [15] = cAMP Responsive Elements (CRE) small molecule agonists, cell-based qHTS assay (AID 1963590)
# Procedure, shortened: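 Compound exposure lasted 3 h at 37 C/5% CO2 in CRE-bla HEK 293T cells grown in assay medium with 10% dialyzed FBS and 25 mM HEPES. Reporter signal came from LiveBLAzer B/G FRET substrate, 2 h, room temperature.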
# [16] = molecular target: Beta-2 adrenergic receptor (Homo sapiens) (UniProt P07550); experiment: Adrenergic beta2 receptor (ADRB2) small molecule antagonists, cell-based qHTS assay (AID 1963592); note: series mostly up to about 92 µM; nearly all actives have a fitted effect of over 50% in size
# Procedure, shortened: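 Assay format: CHO-ADRB2 cells, 18-20hr seeding at 37C/5% CO2, then compound plus 1nM isoproterenol agonist mix for 0.5hr RT. Homogeneous time-resolved fluorescence cAMP detection after 1hr, expressed as 665/615 nm ratio.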
# [17] = molecular target: D(2) dopamine receptor (Homo sapiens) (UniProt P14416); experiment: Dopamine D2 receptor (DRD2) small molecule agonists, cell-based qHTS assay (AID 1963594); note: nearly all actives have a fitted effect of over 35% in size
# Procedure, shortened: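 cAMP accumulation in DRD2-HEK293 cells measured by HTRF after 1 h detection; compounds added 10 min before NKH477 (200nM […]) forskolin-analogue stimulation, 30 min at room temperature, with Ro20-1724 present at 0.1 mM final.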
# [18] = molecular target: D(2) dopamine receptor (Homo sapiens) (UniProt P14416); experiment: Dopamine D2 receptor (DRD2) small molecule antagonists, cell-based qHTS assay (AID 1963595; active = well fitted inhibition curve with a large enough effect in the signal ratio in the repeat runs, with a control signal flat; the % refers to the signal ratio)
# Procedure, shortened: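 Stable D2 receptor HEK293 line, 24 h after seeding. Compound preincubated 10 min, then quinpirole (12 nM) with forskolin analogue NKH477 (200 nM), 30 min, room temperature. Detection by time-resolved FRET of cAMP.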
# [19] = cAMP Responsive Elements (CRE) small molecule antagonists, cell-based qHTS assay (AID 1963591; active = well fitted inhibition curve with a large enough effect in the signal ratio in the repeat runs, not every such curve was filed as active; the % refers to the signal ratio)
# Procedure, shortened: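 Stimulation used NKH477 at a final 0.25 uM for 3 h in compound-treated CRE-bla HEK293T cells, seeded 18 h beforehand. Reporter activity was measured with LiveBLAzer B/G FRET substrate after 2 h at room temperature.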
# [20] = molecular target: 5-hydroxytryptamine receptor 2A (Homo sapiens) (UniProt P28223); experiment: 5-hydroxytryptamine receptor 2A (HTR2A) small molecule agonists, cell-based qHTS assay (AID 1963587); note: nearly all actives have a fitted effect of over 30% in size
# Procedure, shortened: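 Kinetic calcium-flux fluorescence (2 min, 1 sec intervals) after compound addition in agonist mode. HTR2A-CHO cells were cultured 18 h, then dye-loaded 1 h at 37 C.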
# Chain of D(2) dopamine receptor (Homo sapiens) (P14416 whole entry, looked up): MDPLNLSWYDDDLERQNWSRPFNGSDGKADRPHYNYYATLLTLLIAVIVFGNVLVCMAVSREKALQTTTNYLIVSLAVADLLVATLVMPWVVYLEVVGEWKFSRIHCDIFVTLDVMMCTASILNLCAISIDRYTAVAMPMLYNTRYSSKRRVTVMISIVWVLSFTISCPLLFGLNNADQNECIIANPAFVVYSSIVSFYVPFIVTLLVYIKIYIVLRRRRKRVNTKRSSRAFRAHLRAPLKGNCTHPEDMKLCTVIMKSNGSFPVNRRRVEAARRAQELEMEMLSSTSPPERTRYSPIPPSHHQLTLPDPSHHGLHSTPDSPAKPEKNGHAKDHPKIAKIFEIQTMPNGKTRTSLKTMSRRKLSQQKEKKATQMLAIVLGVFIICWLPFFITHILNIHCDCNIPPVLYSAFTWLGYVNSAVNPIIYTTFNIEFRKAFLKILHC
# Chain of Muscarinic acetylcholine receptor M1 (Homo sapiens) (P11229 whole entry, looked up): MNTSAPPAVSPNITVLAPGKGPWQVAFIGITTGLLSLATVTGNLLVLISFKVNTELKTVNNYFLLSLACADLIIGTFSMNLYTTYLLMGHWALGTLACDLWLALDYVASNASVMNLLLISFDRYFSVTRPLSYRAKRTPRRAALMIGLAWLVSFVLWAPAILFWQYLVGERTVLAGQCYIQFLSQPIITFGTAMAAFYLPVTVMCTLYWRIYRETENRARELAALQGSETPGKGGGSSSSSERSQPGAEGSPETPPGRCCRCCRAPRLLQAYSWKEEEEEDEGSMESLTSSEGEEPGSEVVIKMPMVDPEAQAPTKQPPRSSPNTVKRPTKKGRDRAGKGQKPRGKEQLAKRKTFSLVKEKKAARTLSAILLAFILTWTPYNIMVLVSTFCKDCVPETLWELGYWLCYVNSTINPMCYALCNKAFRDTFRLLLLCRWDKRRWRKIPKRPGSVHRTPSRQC
# Chain of Beta-2 adrenergic receptor (Homo sapiens) (P07550 whole entry, looked up): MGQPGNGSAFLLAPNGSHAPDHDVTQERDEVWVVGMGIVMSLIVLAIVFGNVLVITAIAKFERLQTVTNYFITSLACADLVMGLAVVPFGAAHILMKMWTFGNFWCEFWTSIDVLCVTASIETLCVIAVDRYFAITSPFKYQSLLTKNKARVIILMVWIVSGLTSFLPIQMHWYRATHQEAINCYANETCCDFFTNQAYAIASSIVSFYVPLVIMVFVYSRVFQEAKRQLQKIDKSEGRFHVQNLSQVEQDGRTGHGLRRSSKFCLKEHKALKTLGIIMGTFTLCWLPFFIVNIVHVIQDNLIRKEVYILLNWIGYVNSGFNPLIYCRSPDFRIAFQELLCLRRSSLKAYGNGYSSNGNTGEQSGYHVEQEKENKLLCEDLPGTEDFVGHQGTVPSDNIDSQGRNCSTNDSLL
# Chain of 5-hydroxytryptamine receptor 2A (Homo sapiens) (P28223 whole entry, looked up): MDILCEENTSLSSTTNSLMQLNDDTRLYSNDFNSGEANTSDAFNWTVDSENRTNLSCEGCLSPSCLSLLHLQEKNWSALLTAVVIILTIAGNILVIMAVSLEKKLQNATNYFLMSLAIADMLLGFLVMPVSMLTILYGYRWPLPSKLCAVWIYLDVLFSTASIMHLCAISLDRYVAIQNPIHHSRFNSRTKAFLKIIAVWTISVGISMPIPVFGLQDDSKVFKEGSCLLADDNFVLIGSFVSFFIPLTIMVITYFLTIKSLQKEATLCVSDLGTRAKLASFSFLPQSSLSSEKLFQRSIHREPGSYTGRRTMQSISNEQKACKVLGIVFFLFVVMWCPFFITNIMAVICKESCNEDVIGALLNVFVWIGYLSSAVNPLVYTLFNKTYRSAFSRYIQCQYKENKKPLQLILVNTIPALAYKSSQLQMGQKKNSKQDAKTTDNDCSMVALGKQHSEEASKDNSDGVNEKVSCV
# Chain of KiSS-1 receptor (Homo sapiens) (Q969F8 whole entry, looked up): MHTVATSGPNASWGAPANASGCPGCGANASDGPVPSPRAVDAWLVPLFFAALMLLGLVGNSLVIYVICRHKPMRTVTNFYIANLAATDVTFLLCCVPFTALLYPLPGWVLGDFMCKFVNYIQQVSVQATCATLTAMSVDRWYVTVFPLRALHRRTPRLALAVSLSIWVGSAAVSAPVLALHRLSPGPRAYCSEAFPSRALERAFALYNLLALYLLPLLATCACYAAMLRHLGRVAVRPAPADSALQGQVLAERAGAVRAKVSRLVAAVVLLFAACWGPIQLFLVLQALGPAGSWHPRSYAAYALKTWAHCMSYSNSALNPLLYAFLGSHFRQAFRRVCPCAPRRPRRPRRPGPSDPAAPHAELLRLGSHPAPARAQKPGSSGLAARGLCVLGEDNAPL
# Chain of Gonadotropin-releasing hormone receptor (Homo sapiens) (P30968 whole entry, looked up): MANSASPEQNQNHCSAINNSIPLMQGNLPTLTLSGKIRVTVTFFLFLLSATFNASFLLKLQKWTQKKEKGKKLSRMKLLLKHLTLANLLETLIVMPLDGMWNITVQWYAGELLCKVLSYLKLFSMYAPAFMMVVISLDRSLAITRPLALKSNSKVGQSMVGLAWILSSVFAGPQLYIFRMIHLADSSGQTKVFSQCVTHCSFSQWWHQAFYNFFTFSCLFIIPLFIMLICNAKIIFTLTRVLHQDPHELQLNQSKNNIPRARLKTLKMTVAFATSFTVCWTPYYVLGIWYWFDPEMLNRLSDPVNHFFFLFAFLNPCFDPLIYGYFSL
Compound,Potency [1],Potency [2],Potency [3],Potency [4],Potency [5],Potency [6],Potency [7],Potency [8],Potency [9],Potency [10],Potency [11],Potency [12],Potency [13],Potency [14],Potency [15],Potency [16],Potency [17],Potency [18],Potency [19],Potency [20]
C=C(C)C(=O)OCC(CC)CCCC (configuration not stated),inactive,inactive,inactive,inactive,inactive,inactive,inactive,inactive,inactive,inactive,inactive,inactive,inactive,inactive,inactive,inactive,inactive,inactive,–,–
COc1ccc(N)cc1,inactive,inactive and 68 µM (active),inactive,inactive,inactive,inactive,inactive,inactive,inactive,inactive,inactive,inactive,inactive,inactive,inactive,inactive,inactive,inactive,–,–
c1ccc2c(c1)sc1ccccc12,inactive,inactive,inactive,inactive,inactive,inactive,inactive,inactive,inactive,inactive,inactive,inactive,inactive,inactive,inactive,inactive,inactive,inactive,inactive,–
CCOC(=O)CP(=O)(OCC)OCC,inactive,inactive,inactive,inactive,inactive,inactive,inactive,inactive,inactive,inactive,inactive,inactive,–,–,–,inactive,–,inactive,inactive,inactive
O=S(=O)(O)C(F)(F)C(F)(F)C(F)(F)C(F)(F)C(F)(F)C(F)(F)C(F)(F)C(F)(F)F,inactive and 61.1 µM (active),inactive and 61.1 µM (active),inactive,inactive,inactive,inactive,inactive,inactive,inactive,inactive,inactive,–,inactive,–,inactive,inactive,inactive,–,inactive,inactive
C/C=C/c1ccc2c(c1)OCO2,inactive,inactive,inactive,inactive,inactive,inactive,inactive,inactive,inactive,inactive,inactive,–,–,–,inactive,inactive,inactive,inactive,inactive,–
N#Cc1cc(Br)c(O)c(Br)c1,inactive,inactive,inactive,inactive,inactive,inactive,inactive,inactive,inactive,inactive,–,inactive,–,inactive,–,inactive,inactive,inactive,inactive,inactive
COc1ccc(C(CN(C)C)C2(O)CCCCC2)cc1 (configuration not stated),inactive,inactive,inactive,inactive,inactive,inactive,inactive,inactive,inactive,inactive,inactive,–,–,–,inactive,inactive,inactive,inactive,inactive,–
CCN(N=O)C(N)=O,inactive,inactive,inactive,inactive,inactive,inactive,inactive,inactive,inactive,inactive,–,inactive,inactive,inactive,inactive,inactive,inactive,–,inactive,inactive
C=CCc1ccc2c(c1)OCO2,inactive,inactive,inactive,inactive,inactive,inactive,inactive,inactive,inactive,inactive,inactive,–,–,–,inactive,inactive,inactive,inactive,inactive,–
CCC(=O)c1ccccc1,inactive,inactive,inactive,inactive,inactive,inactive,inactive,inactive,inactive,inactive,–,inactive,inactive,inactive,inactive,inactive,inactive,inactive,inactive,inactive
N#CCNCC#N,inactive,inactive,inactive,inactive,inactive,inactive,inactive,inactive,inactive,inactive,–,inactive,inactive,inactive,inactive,inactive,inactive,inactive,inactive,inactive
C=CCc1ccccc1O,inactive,inactive,inactive,inactive,inactive,inactive,inactive,inactive,inactive,inactive,–,inactive,inactive,inactive,inactive,inactive,inactive,inactive,inactive,inactive
C=CC(=O)OCC(C)C,inactive,inactive,inactive,inactive,inactive,inactive,inactive,inactive,inactive,inactive,–,inactive,inactive,inactive,inactive,inactive,inactive,inactive,inactive,inactive
